# Experiments:
# [1] = target: T1, Aspartate--tRNA(Asp/Asn) ligase (Mycobacterium tuberculosis (strain ATCC 25618 / H37Rv)) (UniProt P9WFW3); assay: Assay for Asp RNA synthetase-1 from Mycobacterium tuberculosis; type: functional; parameters: scale not given: direction of the effect not stated beside the values; details: 30 µM; further: in the data most compounds retested in dose-response had high values
# T1 sequence (whole entry): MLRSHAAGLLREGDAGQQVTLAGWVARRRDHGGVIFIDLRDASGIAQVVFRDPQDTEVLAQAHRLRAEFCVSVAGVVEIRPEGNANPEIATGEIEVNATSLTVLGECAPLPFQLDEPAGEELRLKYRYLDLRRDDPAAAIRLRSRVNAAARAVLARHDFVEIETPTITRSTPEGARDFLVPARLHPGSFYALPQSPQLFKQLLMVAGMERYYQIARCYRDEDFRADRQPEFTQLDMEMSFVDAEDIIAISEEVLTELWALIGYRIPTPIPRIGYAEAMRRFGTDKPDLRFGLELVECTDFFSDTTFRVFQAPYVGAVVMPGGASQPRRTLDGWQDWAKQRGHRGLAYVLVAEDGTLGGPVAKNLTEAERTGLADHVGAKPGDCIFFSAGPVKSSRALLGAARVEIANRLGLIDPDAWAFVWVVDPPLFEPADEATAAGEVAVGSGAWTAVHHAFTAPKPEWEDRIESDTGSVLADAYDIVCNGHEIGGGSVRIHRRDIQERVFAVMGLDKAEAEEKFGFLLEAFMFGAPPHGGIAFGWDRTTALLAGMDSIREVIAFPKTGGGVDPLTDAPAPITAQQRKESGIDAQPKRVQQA
# [2] = target: Shiga toxin 2 (Escherichia coli O157:H7) (UniProt P09385+P09386); assay: E. coli 0.157:H7 Shiga Toxin SOP - stx2 screening assay; type: functional; parameters: scale not given: direction of the effect not stated beside the values; details: 30 µM
Structure (SMILES),Percent Effect [1] [%],Percent Effect [2] [%]
O=C(Cc1cccs1)NC1CCN(c2cccc(F)c2)CC1,2.33,-14.1
O=C(NC1CC1)[C@@H]1CCO[C@@H]2CCN(Cc3ccsc3)C[C@H]21,0.474,-0.513
CC(C)(C)n1cc(C(=O)N2CCCN(Cc3cccs3)CC2)cn1,-0.0333,35.3
Cc1ccc(S(=O)(=O)NC(=O)c2cccc(OCC(N)=O)c2)s1,2.86,-20.2
CC(=O)N1CCO[C@@H]2CN(C(=O)c3cc(C)oc3C)CC[C@@H]2C1,4.81,-5.49
COCCNC(=O)[C@H]1CN(Cc2scnc2C)C[C@H]2OCC[C@@H]12,-3.26,0.32
CCOCC(O)CN1CCN(C(=O)c2ccnc(N(C)C)c2)CC1 (stereo unspecified),-2.58,-13.4
CCn1cnnc1C1CCN(C(=O)c2ccc(Cl)s2)CC1,-0.371,-7.76
CC(C)n1[nH]c(=O)c2c1NC(=O)CC2c1cccc(OC(F)F)c1 (stereo unspecified),0.474,-12.1
Cn1cc(C2CCCN2C(=O)Cc2n[nH]c3ccccc23)cn1 (stereo unspecified),-9.51,-33.7
CCc1nc(C2CCCN2Cc2nc(C3CC3)no2)no1 (stereo unspecified),-4.58,-6.89
COc1ccc(OCCCN2CCOC(Cn3cccn3)C2)cc1 (stereo unspecified),-0.393,5.03
COc1cccc(-n2nnc(C(=O)N3CCN(C)CC3C)c2C)c1 (stereo unspecified),-2.92,-48.2
CCCn1ncc2c(C(=O)Nc3n[nH]c(SC)n3)cc(C3CC3)nc21,-6.49,-0.011
COc1cc2nc3n(c(=O)c2cc1OC)CCN(C)CC3,-1.59,-7.54
Cc1occc1C(=O)N1CCc2c(COCC3CC3)cncc2C1,-0.443,-11.9
CCC(C)c1noc(C2CCN(C(=O)c3cccs3)CC2)n1 (stereo unspecified),4.84,-48
CC(C)(C)C(=O)NCCc1ccn(-c2ccccc2)n1,-7.82,-32.2
Cc1nnc(C(C)N2CCN(Cc3ccc4c(c3)OCO4)CC2)o1 (stereo unspecified),-0.657,17.8
CC(C)CN1CCN(C(=O)Nc2cc(C(F)(F)F)c[nH]c2=O)CC1,-1.79,5.35
CCS(=O)(=O)N1C[C@@H](OCc2cccnc2)[C@H]2OCCC[C@H]21,3.4,5.21
O=C(NCC1CC1)C1CN(C(=O)c2cccc(Cl)c2)CC12CCOCC2 (stereo unspecified),11.9,-14.2
COc1ccc(-c2csc(N)c2C#N)cc1OC,3.46,-24.5

Structure (SMILES),Percent Effect [1] [%],Percent Effect [2] [%]
Cc1nn(CC(C)C)c(N(C)C)c1CNCc1cccc2c1OCO2,1.9,20.6
COC(=O)CCNC(=O)c1ccoc1CN1c2ccccc2CC1C (stereo unspecified),0.0912,-1.74
CCc1nc(C2CCCN2CC(=O)Nc2nncs2)no1 (stereo unspecified),-0.364,2.9
CC(=O)NCC(=O)N1CC[C@H](OCC2CC2)[C@@H]1Cc1cccnc1,1.14,5.09
COc1cccc(C2CC(=O)Nc3nc(N4CCOCC4)sc32)c1OC (stereo unspecified),63.4,-3.76
Cc1cnn(CC2CN(CC(=O)N(C)Cc3cccs3)CCO2)c1 (stereo unspecified),-5.6,-8.69
CCC(=O)N1CCC(c2nnc(Cn3cncn3)n2C2CC2)CC1,-3.04,-2.15
CCCNC(=O)Cn1cc(-c2ccccc2)cn1,-2.52,-0.0685
CC(C)C(=O)NCC(=O)N(C)C1CCCN(CCc2ccccc2)C1 (stereo unspecified),-0.948,-14.4
COCCOc1ccc(NC(=O)N2CCCC2c2ccncc2)cn1 (stereo unspecified),0,19
CC(C)N1CCCC(CCCc2ccccn2)(C(=O)O)C1 (stereo unspecified),1.98,9.97
CC(C)N(C)CCCNC(=O)c1cnc(-c2ccccc2)nc1,3.09,-37.7
CCc1ncncc1C(=O)N1CCN(Cc2ccco2)CC1,3.68,8.73
CC1(NC(=O)Cc2csc(C(C)(C)C)n2)CCS(=O)(=O)C1 (stereo unspecified),-6.9,-10.1
CNc1cc2c(nn1)CCN(C(=O)C1CCCc3ccccc31)C2 (stereo unspecified),0.0571,4.77
CC(C)(C)SCCCC(=O)N1CCC(Nc2cccnn2)CC1,-1.23,-5.49
Cc1nc(CN(C)C2CCN(CC(=O)N3CCOCC3)C2)no1 (stereo unspecified),5.36,11.2
Cc1c[nH]nc1C1CCN(S(=O)(=O)N(C)C)CC1,2.31,-2.83
CC(=O)Nc1nc(C(=O)NC(C)c2ccc(F)cc2)cs1 (stereo unspecified),-3.46,26.2
O=C(N[C@@H]1CN(Cc2ccc3c(c2)OCO3)[C@@H]2CCCO[C@@H]21)C1CC1,5.97,9.3
Cc1nc(CN2C[C@@H]3CN(C(=O)c4cnccn4)C[C@@H]3C2)cs1,-0.661,1.79
Cc1ccc(-c2cc(CNC(=O)N3CCOC(C)C3)on2)cc1 (stereo unspecified),0.699,9.22
COCC1CC2(CCN(C(=O)c3cccc(C)c3)CC2)CO1 (stereo unspecified),-0.131,-2.68

Structure (SMILES),Percent Effect [1] [%],Percent Effect [2] [%]
CCOc1nnc(CNC2CCCN(c3ccc(C)nn3)C2)s1 (stereo unspecified),9.48,19.6
Fc1ccc(CN2CCCC(c3nnc(-c4cnccn4)o3)C2)cc1F (stereo unspecified),2.55,-5.16
COc1cc(N2CCCC(c3nccn3CCN(C)C)C2)nc(N)n1 (stereo unspecified),-3.58,23.8
Cc1nc2cc(O)nn2c(C)c1CCC(=O)N(C)Cc1cscn1,8.09,4.66
CC(C)n1ncc2c1NC(=O)CSC2C(C)(C)C (stereo unspecified),-2.73,-13.8
CCN(CC)CCNC(=O)c1cnc(C(C)(C)C)s1,-0.45,17.4
Cc1[nH]nc(CCC(=O)N2CCCC(OCc3cccnc3)C2)c1C (stereo unspecified),-6.25,20
CS(=O)(=O)CCC(=O)N1CCC2(CCCN(C3CCOCC3)C2=O)C1 (stereo unspecified),3.37,-8.62
c1ccc(COC2CCN(c3cncc(-n4cccn4)n3)CC2)cc1,-3.76,-38.3
CC(C(=O)NCc1ccnc(Oc2ccc(F)cc2)c1)n1cncn1 (stereo unspecified),-5.88,6.33
Cc1cnn(C2CCCN(C(=O)c3sccc3C#N)C2)c1 (stereo unspecified),1.95,-36.4
CN1CCN(C[C@@H]2CN(C(=O)c3ccccc3C#N)C[C@@H]2CO)CC1,-1.09,-8.04
Cc1ccc(CNC(=O)N2CCN(Cc3ccsc3)CC2)n1C,0.896,-31.3
CCc1ncnc2c1CCN(C(=O)N1CCCC1)CC2,1.98,-14
O=C1CCCCN1Cc1cccc(NC(=O)N2CCSCC2)c1,-4.71,-1.06
Cc1occc1C(=O)N1CCc2ncnc(-c3cnn(C)c3)c2CC1,-0.55,-3.59
Cc1nsc(N2CCCN(c3nc(C4CC4)ns3)CC2)n1,0.575,-18.6
COc1ncccc1CN1Cc2nnn(C)c2C(COCC2CC2)C1 (stereo unspecified),4.09,-10.1
Cc1nc(CNC(=O)Cn2nc(-c3ccc(F)cc3)oc2=O)cs1,-0.967,17.9
COCC1c2c(cnn2CC2CCOCC2)CCN1Cc1ccoc1 (stereo unspecified),0.211,-9.29
CN(Cc1ccsc1)C(=O)c1cc2c([nH]c1=O)CCCC2=O,-1.51,12.2
N#Cc1cccc(CN2CC[C@@H]3[C@@H]2CC(=O)N3Cc2cccnc2)c1,4.04,-0.447

# From ChEMBL document CHEMBL3988442, “University of Dundee, Small-Polar-MMV Screening Library” (2021)
